These results are taken from paper PMC3218832.

Targets include RELARELA (p65 homodimer) (Homo sapiens, UniProt Q04206 1-307); p50p50 homodimer (Homo sapiens, UniProt P19838 7-356); RELB subunit;p50 subunit (Homo sapiens;Homo sapiens, UniProt Q01201;P19838 120-401;7-356).
Holding throughout (test): protein binding microarray; high values mean tight binding
Common to all, as to settings: dsDNA, one strand shown

A further test concerns the target T1, p52p52 homodimer (Homo sapiens, UniProt Q00653 4-332).
T1 sequence: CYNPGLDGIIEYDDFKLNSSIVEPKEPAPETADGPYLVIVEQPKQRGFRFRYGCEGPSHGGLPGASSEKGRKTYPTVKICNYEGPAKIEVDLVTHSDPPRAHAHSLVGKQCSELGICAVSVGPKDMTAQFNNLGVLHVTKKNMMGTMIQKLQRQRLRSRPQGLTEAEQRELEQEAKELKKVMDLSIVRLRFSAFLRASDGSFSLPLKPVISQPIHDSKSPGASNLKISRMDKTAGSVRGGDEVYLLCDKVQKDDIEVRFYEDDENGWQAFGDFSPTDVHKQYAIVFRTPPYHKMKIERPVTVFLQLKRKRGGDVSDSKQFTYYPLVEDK

For test [1], the target named is RELA (p65) subunit of heterodimer;p50 subunit (Homo sapiens;Homo sapiens, UniProt Q04206;P19838 1-307;7-356).
Sequence of RELA (p65) subunit of heterodimer;p50 subunit (Q04206 1-307, chain 1 of 2): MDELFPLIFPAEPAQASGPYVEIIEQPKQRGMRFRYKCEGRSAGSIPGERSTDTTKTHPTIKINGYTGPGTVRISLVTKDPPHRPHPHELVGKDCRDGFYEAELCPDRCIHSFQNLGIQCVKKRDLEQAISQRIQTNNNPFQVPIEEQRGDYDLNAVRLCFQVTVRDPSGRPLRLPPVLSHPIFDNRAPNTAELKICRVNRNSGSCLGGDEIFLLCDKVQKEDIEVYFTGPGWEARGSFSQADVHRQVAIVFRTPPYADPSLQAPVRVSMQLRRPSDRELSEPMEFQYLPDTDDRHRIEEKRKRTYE
Sequence of RELA (p65) subunit of heterodimer;p50 subunit (P19838 7-356, chain 2 of 2): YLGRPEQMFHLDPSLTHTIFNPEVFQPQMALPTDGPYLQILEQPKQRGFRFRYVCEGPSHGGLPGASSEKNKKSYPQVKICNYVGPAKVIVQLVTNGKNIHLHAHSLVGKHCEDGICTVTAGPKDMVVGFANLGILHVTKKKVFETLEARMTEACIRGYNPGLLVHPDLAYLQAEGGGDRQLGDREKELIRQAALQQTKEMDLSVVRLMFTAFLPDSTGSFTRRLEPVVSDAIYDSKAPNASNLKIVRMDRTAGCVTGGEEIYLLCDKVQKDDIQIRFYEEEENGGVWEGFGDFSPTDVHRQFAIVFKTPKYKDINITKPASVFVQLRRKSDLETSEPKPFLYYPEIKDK
For test [2], the target named is RELA (p65) subunit of heterodimer;p52 subunit (Homo sapiens;Homo sapiens, UniProt Q04206;Q00653 1-307;4-332).
The target in a further test is T2, RELB subunit;p52 subunit (Homo sapiens;Homo sapiens, UniProt Q01201;Q00653 120-401;4-332).
T2 sequence 1: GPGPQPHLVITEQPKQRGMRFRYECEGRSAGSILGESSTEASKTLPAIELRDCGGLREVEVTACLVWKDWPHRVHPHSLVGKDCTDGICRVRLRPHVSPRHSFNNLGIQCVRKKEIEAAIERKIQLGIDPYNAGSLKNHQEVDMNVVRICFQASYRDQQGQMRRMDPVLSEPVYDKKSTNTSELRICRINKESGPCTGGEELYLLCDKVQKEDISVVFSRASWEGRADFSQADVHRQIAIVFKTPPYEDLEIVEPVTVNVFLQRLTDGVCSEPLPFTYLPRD
T2 sequence 2: T1 sequence

Test [3] has as its target C-Rel subunit;p50 subunit (Homo sapiens;Homo sapiens, UniProt Q04864;P19838 1-285;7-356).
Test [4] deals with T3, C-Rel subunit;p52 subunit (Homo sapiens;Homo sapiens, UniProt Q04864;Q00653 1-285;4-332).
T3 sequence 1: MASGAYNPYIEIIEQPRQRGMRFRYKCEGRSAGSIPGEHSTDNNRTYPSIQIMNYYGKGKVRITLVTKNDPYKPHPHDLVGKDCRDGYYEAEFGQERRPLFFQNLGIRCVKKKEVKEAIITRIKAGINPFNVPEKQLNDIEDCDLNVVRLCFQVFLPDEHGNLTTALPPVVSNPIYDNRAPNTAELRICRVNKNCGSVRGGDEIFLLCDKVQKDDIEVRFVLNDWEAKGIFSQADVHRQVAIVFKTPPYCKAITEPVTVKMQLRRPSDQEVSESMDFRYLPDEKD
T3 sequence 2: T1 sequence

Sequence of RELARELA (p65 homodimer) (Q04206 1-307): as the sequence (Q04206 1-307, chain 1 of 2) above
Sequence of p50p50 homodimer (P19838 7-356): as the sequence (P19838 7-356, chain 2 of 2) above

With CAGAGTATCCT, the binding signal with RELARELA (p65 homodimer) is -0.548 z-score; with p50p50 homodimer, -1.79 z-score; in the test with p52p52 homodimer, -0.651 z-score; in [1] it was -0.987 z-score; in test [2] it was -1 z-score; in the test with RELB subunit;p50 subunit, -1.11 z-score. Also, the binding signal is -0.991 z-score in the test with RELB subunit;p52 subunit, -1.45 z-score in test [3] and -1 z-score in test [4].
Turning to GGGAACCCCCC, the binding signal in the test with RELARELA (p65 homodimer) turned out to be 2.47 z-score; with p50p50 homodimer, 1.16 z-score; with p52p52 homodimer, 3.03 z-score; in test [1], 2.69 z-score; in [2], 2.78 z-score; with RELB subunit;p50 subunit, 2.09 z-score. The binding signal with RELB subunit;p52 subunit amounted to 2.68 z-score; in [3], 2.19 z-score; in test [4], 2.96 z-score.
With CAATTACCCCT, the binding signal with RELARELA (p65 homodimer) was found to be 0.378 z-score; with p50p50 homodimer, 1.06 z-score; in the test with p52p52 homodimer it was 0.863 z-score; in test [1], 0.727 z-score; in [2] it was 1.01 z-score; with RELB subunit;p50 subunit, 0.941 z-score. Moreover, the binding signal in the test with RELB subunit;p52 subunit came to 1.38 z-score; in test [3], 0.652 z-score; in [4], 0.899 z-score.
For AAGAAGGTCCT, the binding signal with RELARELA (p65 homodimer) is -0.0161 z-score; with p50p50 homodimer, -1.4 z-score; in the test with p52p52 homodimer, -0.396 z-score; in test [1] it was -1.13 z-score; in [2], -0.801 z-score; with RELB subunit;p50 subunit, -0.786 z-score. In addition, the binding signal was -0.511 z-score with RELB subunit;p52 subunit, -1.3 z-score in test [3] and -0.718 z-score in [4].
For GAAGTGCTCCT, the binding signal with RELARELA (p65 homodimer) was -0.661 z-score; in the test with p50p50 homodimer it was -1.67 z-score; with p52p52 homodimer it was -0.792 z-score; in [1], -0.918 z-score; in test [2], -1.01 z-score; in the test with RELB subunit;p50 subunit, -1.33 z-score. Further, the binding signal is -1.22 z-score in the test with RELB subunit;p52 subunit, -1.67 z-score in [3] and -1 z-score in [4].
As for CGAAAGTTCCT, the binding signal was 0.451 z-score with RELARELA (p65 homodimer); -0.747 z-score with p50p50 homodimer; -0.53 z-score with p52p52 homodimer; -0.689 z-score in test [1]; -0.651 z-score in test [2]; -0.963 z-score with RELB subunit;p50 subunit. The binding signal was -0.709 z-score with RELB subunit;p52 subunit, -0.537 z-score in test [3] and -0.406 z-score in test [4].
Consider GAAAACCCCCT, for which the binding signal worked out at 1.83 z-score with RELARELA (p65 homodimer); 1.6 z-score with p50p50 homodimer; 2.75 z-score in the test with p52p52 homodimer; 2.46 z-score in test [1]; 2.59 z-score in test [2]; 3.02 z-score with RELB subunit;p50 subunit. For the same sequence, the binding signal with RELB subunit;p52 subunit came out at 2.62 z-score; in test [3] it was 1.99 z-score; in test [4] it was 2.86 z-score.
With CAAAGTACCCC, the binding signal in the test with RELARELA (p65 homodimer) was 0.144 z-score; in the test with p50p50 homodimer, 0.83 z-score; with p52p52 homodimer, 0.509 z-score; in test [1], 0.648 z-score; in [2] it was 0.795 z-score; with RELB subunit;p50 subunit, 1.07 z-score. Further, the binding signal in the test with RELB subunit;p52 subunit turned out to be 1.19 z-score; in test [3] it was 0.721 z-score; in [4] it was 0.588 z-score.
Turning to GGAAATTTCCT, the binding signal with RELARELA (p65 homodimer) turned out to be 3.45 z-score; with p50p50 homodimer, 0.318 z-score; in the test with p52p52 homodimer, 0.15 z-score; in [1] it was 1.83 z-score; in test [2] it was 1.22 z-score; with RELB subunit;p50 subunit, 0.0518 z-score. For the same sequence, the values for the binding signal (with RELB subunit;p52 subunit; in test [3]; in test [4]) were 0.485 z-score, 0.9 z-score and 1.42 z-score, respectively.
For the sequence AGAGACCTCCC, the binding signal was -0.639 z-score in the test with RELARELA (p65 homodimer); -0.985 z-score with p50p50 homodimer; -0.531 z-score with p52p52 homodimer; -0.592 z-score in test [1]; -0.789 z-score in test [2]; -0.533 z-score with RELB subunit;p50 subunit. The binding signal is -0.671 z-score in the test with RELB subunit;p52 subunit, -0.845 z-score in [3] and -0.997 z-score in [4].
Turning to CAATAAGTCCT, the binding signal with RELARELA (p65 homodimer) is 0.325 z-score; with p50p50 homodimer it was -1.39 z-score; in the test with p52p52 homodimer, -0.437 z-score; in test [1] it was -0.836 z-score; in test [2], -0.813 z-score; with RELB subunit;p50 subunit it was -0.817 z-score. The values for the binding signal (with RELB subunit;p52 subunit; in test [3]; in [4]) were -0.698 z-score, -0.578 z-score and -0.74 z-score, respectively.
Consider AGATGTTTCCC, for which the binding signal is 1.63 z-score with RELARELA (p65 homodimer); 0.332 z-score with p50p50 homodimer; 0.359 z-score in the test with p52p52 homodimer; 0.89 z-score in [1]; 0.674 z-score in test [2]; 0.348 z-score with RELB subunit;p50 subunit. The binding signal turned out to be 0.51 z-score in the test with RELB subunit;p52 subunit, 1.05 z-score in test [3] and 0.783 z-score in [4].
AGAGGAATCCC: the binding signal in the test with RELARELA (p65 homodimer) was 0.476 z-score; with p50p50 homodimer, 0.189 z-score; with p52p52 homodimer, 0.335 z-score; in test [1] it was 0.188 z-score; in test [2], 0.227 z-score; with RELB subunit;p50 subunit, 0.0745 z-score. The binding signal is 0.269 z-score in the test with RELB subunit;p52 subunit, 0.405 z-score in test [3] and 0.416 z-score in test [4].
Regarding AAGGGCCCCCT, the binding signal is -0.998 z-score in the test with RELARELA (p65 homodimer); 0.884 z-score with p50p50 homodimer; 0.332 z-score with p52p52 homodimer; 0.446 z-score in test [1]; 0.569 z-score in test [2]; 0.703 z-score with RELB subunit;p50 subunit. Also, the binding signal in the test with RELB subunit;p52 subunit came to 1.14 z-score; in test [3] it was 0.138 z-score; in test [4], 0.261 z-score.
GAAAGGTTCCC: the binding signal with RELARELA (p65 homodimer) was 0.328 z-score; in the test with p50p50 homodimer it was -0.486 z-score; with p52p52 homodimer, -0.241 z-score; in test [1], -0.184 z-score; in [2], -0.334 z-score; in the test with RELB subunit;p50 subunit it was -0.203 z-score. The binding signal was -0.316 z-score with RELB subunit;p52 subunit, -0.141 z-score in [3] and -0.167 z-score in [4].
